The supplement of paper PMC6135742
Structures can show the parent of a compound that is named as a salt. In all, about 2,600 compounds were measured (“total cell number (DAPI+ nuclei) relative to DMSO vehicle control”: median about -1.4, lowest 2% from about -23 on). What follows is part of a selection rich in the lowest values, with near analogues and random picks from the rest.

Tested on: jimpy (Plp1 jimpy) mouse iPSC-derived oligodendrocyte progenitor cells
Test: total cell number (DAPI+ nuclei) relative to DMSO vehicle control (SDs above negative control mean); higher = more surviving cells
Conditions: 10 µM; 3 days
Procedure: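 Primary phenotypic screen of >3,000 bioactive compounds (Selleck L1700 and Sigma LO1280 libraries) at a single dose of 10 µM. Compounds were added to jimpy (Plp1 mutant) mouse iPSC-derived OPCs at the start of thyroid hormone-induced oligodendrocyte differentiation, one well per compound in 384-well plates. After 3 days cells were stained for MBP, Sox10 and DAPI and imaged with an Operetta system. MBP+ oligodendrocyte number and total cell number were expressed as the number of SDs above the mean of the DMSO negative control on the same plate (n=16 control wells per plate). Hits were defined as >=4 SD for oligodendrocytes and >=2 SD for total cells.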

Row | SMILES | total cell number
1 | CCCCCN(CCCOC)C(=O)C(CCC(=O)O)NC(=O)c1ccc(Cl)c(Cl)c1 (stereo not drawn) [Loxiglumide] | -0.322
2 | CC[C@@H]1C(=O)N(C)c2cnc(Nc3ccc(C(=O)NC4CCN(C)CC4)cc3OC)nc2N1C1CCCC1 | -26.1
3 | CC[C@@H]1C(=O)N(C)c2cnc(Nc3ccc(C(=O)N[C@H]4CC[C@H](N5CCN(CC6CC6)CC5)CC4)cc3OC)nc2N1C(C)C [Volasertib (BI 6727)] | -14.6
4 | COc1cc(OC2CCN(C)CC2)ccc1Nc1ncc2c(n1)n(C1CCCC1)c(=O)n2C | -7.07
5 | CN1C2=CC(=O)/C(=N\NC(N)=O)C=C2CC1S(=O)(=O)O (stereo not drawn) [Carbazochrome sodium sulfonate (AC-17)] | -0.411
6 | CC1=C(C(=O)OC(C)C)C(c2cccc([N+](=O)[O-])c2)C(C(=O)OC2CN(C(c3ccccc3)c3ccccc3)C2)=C(N)N1 (stereo not drawn) [Azelnidipine] | -12.3
7 | CNCc1cc(-c2ccccc2F)n(S(=O)(=O)c2cccnc2)c1 | -1.01
8 | CNC(=O)c1cc(Oc2ccc(NC(=O)Nc3ccc(Cl)c(C(F)(F)F)c3)c(F)c2)ccn1 [Regorafenib (BAY 73-4506)] | 0.684
9 | C=CC(=O)Nc1cccc(Nc2nc(Nc3ccc(N4CCN(C(C)=O)CC4)cc3OC)ncc2C(F)(F)F)c1 | -15.5
10 | C=CC(=O)Nc1cccc(Oc2nc(Nc3ccc(N4CCN(C)CC4)cc3)ncc2Cl)c1 | -26.9
11 | C=CC(=O)Nc1cccc(Oc2nc(Nc3ccc(N4CCN(C)CC4)cc3OC)ncc2Cl)c1 | -24.9
12 | CNC(=O)c1ccccc1Nc1nc(Nc2ccc(N3CCOCC3)cc2OC)ncc1Cl | -12.2
13 | C=CC(=O)Nc1cccc(Sc2nc(Nc3ccc(N4CCN(C)CC4)cc3)ncc2Cl)c1 | -26.9
14 | C=CCn1c(=O)c2cnc(Nc3ccc(N4CCN(C)CC4)cc3)nc2n1-c1cccc(C(C)(C)O)n1 | -14.6
15 | Cc1cnc(Nc2ccc(N3CCN(C)CC3)cc2)nc1Nc1cccc(S(=O)(=O)NC(C)(C)C)c1 | -12.1
16 | Cn1c(=O)c(-c2c(Cl)cccc2Cl)cc2cnc(Nc3ccc(N4CCOCC4)cc3)nc21 | -9.85
17 | CCC(=O)Nc1cccc(Oc2nc(Nc3ccc(N4CCN(C)CC4)cc3OC)ncc2Cl)c1 | -15.2
18 | Cc1cc(Nc2ncc(Cl)c(Nc3ccccc3S(=O)(=O)C(C)C)n2)c(OC(C)C)cc1C1CCNCC1 | -16.3
19 | C=CC(=O)Nc1cccc(Nc2nc(Nc3ccc(Oc4ccnc(C(=O)NC)c4)cc3)ncc2F)c1 | -15
20 | COc1cc(N2CCC(N3CCN(C)CC3)CC2)ccc1Nc1ncc(Cl)c(Nc2ccccc2S(=O)(=O)C(C)C)n1 | -27.1
21 | CC(C)(CO)Cc1cc(C(C)(C)C)c(O)c(C(C)(C)C)c1 | 1.01
22 | COC(=O)C1=C(C)NC(C)=C(C(=O)OC(C)(C)CN(C)CCC(c2ccccc2)c2ccccc2)C1c1cccc([N+](=O)[O-])c1 (stereo not drawn) [Lercanidipine hydrochloride hemihydrate] | -8.91
23 | CC(C)(NS(=O)(=O)c1ccc(Oc2ccc(F)cc2)cc1)C(=O)NO | -2.86
24 | CC(N)(Cc1ccc(O)c(O)c1)C(=O)O (racemic) [(±)-3-(3,4-dihydroxyphenyl)-2-methyl-DL-alanine] | -2.34

Row | SMILES | total cell number
25 | N=C(N)SCCN [2-(2-Aminoethyl)isothiourea dihydrobromide] | -2.29
26 | CCCCNc1ncc(-c2ccc(CN3CCOCC3)cn2)c(NC2CCC(O)CC2)n1 (stereo not drawn) | -8.26
27 | O=C(NC1CCOCC1)c1ccc(-c2cc(-c3c[nH]nc3-c3ccccn3)ccn2)cc1 | -0.803
28 | O=C(Nc1c[nH]nc1-c1nc2ccc(CN3CCOCC3)cc2[nH]1)NC1CC1 | -22.6
29 | O=C(O)Cn1nnc(-c2cc(N3CCC(Oc4cc(F)ccc4Br)CC3)no2)n1 | 3.6
30 | CC(C)N(CCCNC(=O)Nc1ccc(C(C)(C)C)cc1)C[C@H]1O[C@@H](n2cc(Br)c3c(N)ncnc32)[C@H](O)[C@@H]1O | -7.77
31 | CCS(=O)(=O)Nc1ccc2c(c1)/C(=C(/Nc1ccc(CN3CCCCC3)cc1)c1ccccc1)C(=O)N2 [Hesperadin] | -17.7
32 | CN(C)Cc1cccc(N/C(=C2\C(=O)Nc3cc(C(N)=O)ccc32)c2ccccc2)c1 | -14.3
33 | COC(=O)c1ccc2c(c1)NC(=O)/C2=C(\Nc1ccc(N(C)C(=O)CN2CCN(C)CC2)cc1)c1ccccc1 [Nintedanib (BIBF 1120)] | -23
34 | C[C@@H]1O[C@@H](OC[C@H]2O[C@@H](Oc3c(-c4ccc(O)c(O)c4)oc4cc(O)cc(O)c4c3=O)[C@H](O)[C@@H](O)[C@@H]2O)[C@H](O)[C@H](O)[C@H]1O [Rutin] | -0.749
35 | CCCNS(=O)(=O)Nc1ncnc(OCCOc2ncc(Br)cn2)c1-c1ccc(Br)cc1 [Macitentan] | -0.584
36 | CC(C)C[C@H](NC(=O)[C@H](Cc1ccccc1)NC(=O)c1cnccn1)B(O)O [Bortezomib (PS-341)] | -20.2
37 | CC(C)[C@H](NC(=O)c1ccc2ccccc2n1)C(=O)N[C@@H](CC(=O)O)C(=O)COc1c(F)cccc1F | 15.6
38 | CC(C)C[C@H](NC(=O)[C@@H](NC(=O)c1cccc(-c2ccccc2)n1)[C@@H](C)O)B(O)O | -22.6
39 | C=CC(N)CCC(=O)O (racemic) [(±)-gamma-Vinyl GABA] | -0.562
40 | COc1ccc(C2CC(=O)c3c(O)cc(OC4OC(COC5OC(C)C(O)C(O)C5O)C(O)C(O)C4O)cc3O2)cc1OC (stereo not drawn) [Methyl-Hesperidin] | -1.13
41 | NCC(O)c1ccc(O)c(O)c1 (racemic) [(±)-Norepinephrine (+)bitartrate] | 0.169
42 | COc1cccc(C(=O)NCCN2CCN(c3ccc(Cl)cc3)CC2)c1 | -2.1
43 | Cc1nc(Nc2ncc(C(=O)Nc3c(C)cccc3Cl)s2)cc(N2CCN(CCO)CC2)n1 [Dasatinib] | -22.6
44 | CNC(=O)c1ccc2cc([C@@]3(O)CCn4cncc43)ccc2c1 [TAK-700 (Orteronel)] | 0.9
45 | CC1(C)S[C@@H]2[C@H](NC(=O)C(C(=O)O)c3ccccc3)C(=O)N2[C@H]1C(=O)O (stereo partly drawn) [Carbenicillin disodium] | 0.323
46 | O=C(Nc1ccc(-c2ccnc(Nc3ccc(N4CCOCC4)cc3)n2)cc1)C1CCCN1 (stereo not drawn) | -12.4
47 | N#CCNC(=O)c1ccc(-c2ccnc(Nc3ccc(N4CCOCC4)cc3)n2)cc1 | -12.5
48 | Cc1nc(N)sc1-c1ccnc(Nc2ccc(N3CCOCC3)cc2)n1 | -22.6
